# Where “and” joins values, the source holds several entries; their conditions need not be identical. Identical values can stand only once. Records with an inconclusive call do not appear. A number with no mark means an inactive call. Calls of active or inactive are those of the source. The call rests on the fitted dose curve.
# Molecular target: Cytochrome P450 1A2 (Homo sapiens) (UniProt P05177)
# Assay: p450-cyp1a2 (AID 410);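 on activity change, negative = inhibition: -100% = full effect of reference inhibitor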
# Settings: recombinant CYP1A2, luciferin-ME demethylation, luminescence; series mostly up to 57 µM; activity change, negative = inhibition: at the top concentration
# Procedure: The P450 gene superfamily is involved in metabolism and the clearance of xenobiotics. This assay used human CYP1A2 to measure the demethylation of luciferin 6' methyl ether (Luciferin-ME; Promega-Glo) to luciferin. The luciferin is then measured by luminescence after the addition of a luciferase detection regeant. Luciferin-ME concentration in the assay was equal to its Km for CYP1A2.
# NCGC Assay Protocol Summary:
# Two uL of enzyme and substrate mix (final concentrations: 20nM CYP1A2, 100uM Luciferin-ME, 100mM KPO4) were dispensed into a white, solid bottom 1536-well microtiter plate. 23nL of compound was transferred by a pin tool. The plate was incubated at room temperature for 10 min. Two uL of an NADPH regeneration solution (Promega supplied reagent) was dispensed and the reaction was allowed to continue for 60 min at room temperature. Then the reaction was stopped by reconstituted detection reagent. After another 20 min of incubation the plate was read on the ViewLux (Perkin Elmer) at 60 sec exposure and 2x2 binning. This protocol was carried out with Promega-Glo reagents and further information can be found at http://www.promega.com/tbs/tb325/tb325.pdf. Data were normalized to the to AC100 inhibition (57 uM furafylline).
# Potency means the concentration at half of the fitted maximal effect.
# Chain of Cytochrome P450 1A2 (Homo sapiens) (P05177 whole entry, looked up): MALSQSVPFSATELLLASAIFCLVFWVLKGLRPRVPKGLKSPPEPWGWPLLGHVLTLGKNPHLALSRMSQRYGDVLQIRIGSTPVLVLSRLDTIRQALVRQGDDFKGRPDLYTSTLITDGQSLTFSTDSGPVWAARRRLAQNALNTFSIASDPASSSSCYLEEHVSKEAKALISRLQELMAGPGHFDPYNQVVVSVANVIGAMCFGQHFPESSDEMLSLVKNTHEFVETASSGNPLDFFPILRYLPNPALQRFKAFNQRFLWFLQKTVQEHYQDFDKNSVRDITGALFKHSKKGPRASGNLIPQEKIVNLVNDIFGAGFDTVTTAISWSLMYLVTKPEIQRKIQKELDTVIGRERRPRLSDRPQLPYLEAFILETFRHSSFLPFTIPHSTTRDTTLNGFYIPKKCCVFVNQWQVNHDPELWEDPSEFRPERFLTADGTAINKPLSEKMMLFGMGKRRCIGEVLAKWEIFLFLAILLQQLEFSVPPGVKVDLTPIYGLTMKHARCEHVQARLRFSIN
Structure (SMILES),Potency,"activity change, negative = inhibition"
C[C@@](N)(C(=O)O)c1ccc(C(=O)O)cc1,inactive,–
CCN(CC)CCOC(=O)C1(c2ccc([N+](=O)[O-])cc2)CCCC1,3.98 µM (active) and 3.16 µM (active),–
CCCCOc1cc(C[C@@H]2CNC(=O)N2)ccc1OC,12.6 µM (active) and 10 µM (active),–
CC(C)(C)Cn1nc(-c2ccc(Cl)cc2)c2c(N)ncnc21,0.158 µM (active),–
OC[C@H]1NC[C@H](O)[C@@H](O)[C@H]1O,–,-2%
Nc1c(S(=O)(=O)O)cc(Nc2ccc(Nc3nc(Cl)nc(Nc4ccc(S(=O)(=O)O)cc4)n3)c(S(=O)(=O)O)c2)c2c1C(=O)c1ccccc1C2=O,15.8 µM (active),–
CC(C)SC(=N)N,–,-17.7%
CC(=O)NCCc1c(Cc2ccccc2)[nH]c2ccccc12,12.6 µM (active),–
CN1[C@H](CC(=O)c2ccccc2)CCC[C@H]1C[C@H](O)c1ccccc1,15.8 µM (active),–
C[C@@H](CCc1ccc(O)cc1)NCCc1ccc(O)c(O)c1,inactive,–
c1cc2c(cc1C1CCCCC1)c1c3n2CCN[C@H]3CCC1,15.8 µM (active),–
NCCCCCCCCCCNS(=O)(=O)c1cccc2c(Cl)cccc12,15.8 µM (active),–
CCCCCN=c1ccn(Cc2ccccc2)c2ccccc12,25.1 µM (active),–
CC[C@H](C)C(=O)O[C@H]1CCC=C2C=C[C@H](C)[C@H](CC[C@@H]3C[C@H](O)CC(=O)O3)[C@H]21,31.6 µM (active),–
Fc1cccc(/C=N\N=C/c2cccc(F)c2)c1,0.2 µM (active),–
CC(C)[C@@H]1C(=O)N(S(C)(=O)=O)[C@H]2CCN(C(=O)/C=C\CN3CCCCC3)[C@@H]12,–,8.9%
CC[C@H](C)N(C)C(=O)c1cc2ccccc2c(-c2ccccc2Cl)n1,inactive,–
O=C1c2ccccc2CC[C@H]1CNCCc1ccc(O)cc1,20 µM (active),–
CN(C)c1ccc(/C=C2/C(=O)Nc3ccccc32)cc1,398 nM (active) and 100 nM (active),–
COCCNC(=O)COc1ccc(OCCNC[C@@H](O)COc2ccccc2)cc1,–,-35.6%

Structure (SMILES),Potency,"activity change, negative = inhibition"
Cc1noc(NS(=O)(=O)c2cccc3c(N(C)C)cccc23)c1C,–,-11.1%
CC1(C)C(=O)NC2=C1C(=O)C(=O)c1ccccc12,3.16 µM (active),–
O=C(Nc1cc(C(=O)Nc2ccc(S(=O)(=O)O)cc2S(=O)(=O)O)cc(C(=O)Nc2ccc(S(=O)(=O)O)cc2S(=O)(=O)O)c1)Nc1cc(C(=O)Nc2ccc(S(=O)(=O)O)cc2S(=O)(=O)O)cc(C(=O)Nc2ccc(S(=O)(=O)O)cc2S(=O)(=O)O)c1,31.6 µM (active),–
Cc1ccc(S(=O)(=O)/C=C\C#N)cc1,3.98 µM (active),–
O=C(O)[C@H]1CN(CCCP(=O)(O)O)CCN1,inactive,–
N#CC(=C(/N)Sc1ccccc1N)/C(C#N)=C(/N)Sc1ccccc1N,12.6 µM (active) and 31.6 µM (active),–
CCOC(OCC)P(=O)(O)CCCNCc1ccc(Cl)c(Cl)c1,–,-38%
C[C@@](N)(C(=O)O)c1ccc(P(=O)(O)O)cc1,39.8 µM (active),–
N[C@@H](C(=O)O)c1cc(O)ccc1Cl,15.8 µM (active),–
COC(=O)c1c(-c2cc(OC)c(OC)c(OC)c2)c2ccnc(OCc3ncccn3)c2c(=O)n1Cc1ccnc(C)c1,inactive,–
CCCCCCCCCCCCCCCC(=O)NC(C)C,–,-6.7%
C=CCN1CCN(c2nc3ccccc3nc2C#N)CC1,0.1 µM (active),–
Clc1ccccc1CNCC1CCC(CNCc2ccccc2Cl)CC1 (stereo not given),–,-6.8%
N[C@H](C(=O)O)[C@H](OCc1ccccc1)C(=O)O,31.6 µM (active),–
C[C@](O)(C(=O)Nc1ccc(S(=O)(=O)c2ccccc2)cc1)C(F)(F)F,39.8 µM (active),–
CSc1ccc2c(c1)[C@H](N1CCN(C)CC1)Cc1ccccc1S2,31.6 µM (active),–
Oc1cc2c(cc1O)[C@H](c1ccccc1)CNCC2,inactive,–
COc1ccc2c(c1)CCC1[C@@H]2CCC2(C)[C@@H](NCCCCCCN3C(=O)C=CC3=O)CC[C@@H]12 (stereo not given in full),–,-3.2%
O=C(O)[C@H]1CCCNC1,inactive,–
CSc1cc2c(cc1C(F)(F)F)N(C(=O)Nc1cccnc1)CC2,0.000794 µM (active),–

# Reference: PubChem BioAssay (NCATS)
